High-throughput results (PubChem BioAssay)
Sampled rows, rich in hits. Any-hit rate of the full collection: about 3.6%.
Pf apPOL block: Pf-apPOL inhibitors, biochemical, fluorescence | Recombinant Pf-apPOL, molecular beacon fluorescence, 1.5 h | hit rate 0.25% among 210,000 | inhibition, % at 10 µM | Plasmodium falciparum apicoplast DNA polymerase (apPOL)
mHTT-CaM PPI inh: mutant huntingtin-calmodulin interaction inhibitors – biochemical, AlphaScreen, primary screen; inhibition, % at 15 µM; hit rate 3.6% among 190,000; AlphaScreen His-mHTT/GST-CaM binding, luminescence; P42858; AID 1671202, 2021
Numbers stand for hits; . = inactive; / = no result given; + = active, no number. Rule as the data show it: active = inhibition above about 50%; inactive = the rest.

SMILES | Pf apPOL block | mHTT-CaM PPI inh
O=C(CSc1nnc(CNC(=O)c2cccs2)o1)Nc1cc(C(F)(F)F)ccc1Cl | . | .
COCCC1CCN(C(=O)COc2cccc(Cl)c2)CC1 | . | .
COc1cc(NC(=O)CCN2CC(C)CC(C)C2)cc(OC)c1 (stereo not given) | . | .
Cc1cc2c(cc1C)NC(c1ccc(Cl)c(F)c1)C1=C(CC(C)(C)CC1=O)N2 (stereo not given) | . | 59
O=C(c1n[nH]c2ccccc12)N1CCCCC1CCN1CCOCC1 (stereo not given) | . | .
CCc1nc(C2CCN(C(=O)c3ccco3)CC2)n[nH]1 | . | .
COc1ccc(C(O)=C2C(=O)C(=O)N(c3ccccn3)C2c2ccc([N+](=O)[O-])cc2)cc1 (stereo not given) | . | .
Cc1ccc(-c2nc3cc(N)ccc3o2)cc1C | . | .
Cc1cc(C(=O)Nc2cccc(OC(C)C)c2)c(C)o1 | . | 51
O=C(C1=NNc2ccccc2S1(=O)=O)N1CCCC1 | . | .
COc1cc(/C=C2/C(=O)N(c3cccc(Cl)c3)N=C2C)c([N+](=O)[O-])cc1OC | . | 62
c1cc2c(cc1CNc1ccc3cn[nH]c3c1)OCO2 | . | 63.7
COCCN=C1Nc2ccccc2NC12CCCN(C(=O)c1cc(OC)cc(OC)c1)C2 (stereo not given) | . | .
Cc1cc(OCC(=O)NN)ccc1Cl | . | .
CCOCCCNC(=O)C1CCN(c2nccc(C)n2)CC1 | . | .
Cc1ccccc1C1CCCN1C(=O)C(C)(C)C (stereo not given) | . | .
COc1cc(/C=C(\C#N)c2nc(-c3ccc(Br)cc3)cs2)ccc1O | . | .
CS(=O)(=O)N(CC(=O)Nc1ccccc1C(=O)O)c1cccc(Br)c1 | . | .
O=C1C2=C(Nc3ccccc3SC2c2cccs2)c2ccccc21 (stereo not given) | . | 73
CC1=NN(c2cccc(Cl)c2)C(=O)/C1=C/c1ccc(-c2ccc(C(=O)O)c(Cl)c2)o1 | . | 52
CN1CCN(c2cc(OCCNS(=O)(=O)c3cccc(Cl)c3Cl)ncn2)CC1 | . | .
CSc1ccc(N2CC(c3nnc(NC(=O)c4cccs4)o3)CC2=O)cc1 (stereo not given) | . | 63.5
NC(=O)Cc1nc(-c2ccccn2)n[nH]1 | . | 99
COCCN1C(=O)C(=O)C(=C(O)c2ccccc2)C1c1ccc(Br)cc1 (stereo not given) | . | .
COc1nccnc1NC1CCN(C(=O)c2ccnn2C)CC1 | . | .
SMILES | Pf apPOL block | mHTT-CaM PPI inh
Cc1cccc(NS(=O)(=O)c2cc3n(c2)CCCNC3=O)c1 | . | .
Cc1ccc(C(c2ccc(C)o2)c2cc(Br)cc([N+](=O)[O-])c2O)o1 | . | .
Cc1ccc2oc3c(c(=O)c2c1)C(c1cccc([N+](=O)[O-])c1)N(CCCO)C3=O (stereo not given) | . | .
O=C(Cn1c(=O)oc2ccccc21)Nc1nnc(-c2ccco2)o1 | . | .
CC1CCN(S(=O)(=O)c2ccc(F)c(C(=O)Nc3cccc(Cl)c3Cl)c2)CC1 | . | .
CC(=O)C1=C(O)C(=O)N(CCO)C1c1cccc(F)c1 (stereo not given) | . | .
COc1cc(C(CCN2CCOCC2)c2c(OC)cc(OC)c3c2OC(=O)CC3c2ccc(N(C)C)cc2)cc(OC)c1OC (stereo not given) | . | 73.9
CC(C)c1ccc(N2CCC(C(=O)Nc3ccccc3)C2=O)cc1 (stereo not given) | . | .
O=C(Nc1ccc2c(N3CCOCC3)ncnc2c1)c1cccc(Cl)c1 | . | 88.3
CC1(C)CC(=O)C2=C(C1)Nc1ccccc1NC2c1ccc(Cl)c(Cl)c1 (stereo not given) | . | 66
COc1cc(C2CC(=O)Nc3n[nH]c(-c4ccc(Cl)cc4)c32)ccc1O (stereo not given) | . | 100.0
COc1cccc(C2=NC(c3ccc(F)cc3)NC(c3ccc(OC)cc3O)C2)c1 (stereo not given) | . | 53.0
Cc1ccc(S(=O)(=O)N2CCC(Oc3cccc(C(F)(F)F)c3)CC2)cc1 | . | 95
O=C1OC(C(=O)Nc2cccc([N+](=O)[O-])c2)Cc2ccccc21 (stereo not given) | . | .
Cc1cccc(NC(=O)N2CCCC2c2ccccc2C)c1 (stereo not given) | . | .
CCn1cc(-c2ccncc2)cc1C(=O)NC1CCCC1 | . | .
Cc1ccc2c(c1)NC1(CCN(C(=O)c3ccc(F)cc3)CC1)c1cccn1-2 | . | 87
COc1ccc(CC(=O)Nc2ccc(N3CCCC3=O)c(OC)c2)cc1OC | . | .
CC(C)n1cc(C2=CCN(S(=O)(=O)c3ccccc3)CC2)c2cccnc21 | . | .
CCS(=O)(=O)c1ccc2oc(=O)c(C=C(O)c3ccc(Br)cc3)nc2c1 | . | .
CCn1c(SCC(=O)Nc2ccc(OC)cc2)nc(O)cc1=O | . | .
COc1ccc(-c2cc3ccccn3c2)c(OC)c1 | . | 75.0
O=C(NN=Cc1ccc(Cl)cc1)c1cc(=O)nc2sccn12 | . | /
O=c1ccc(-c2noc(Cc3ccccc3Cl)n2)c[nH]1 | . | .
O=C1Nc2ccccc2/C1=C/c1ccc(Cl)cc1Cl | . | .
SMILES | Pf apPOL block | mHTT-CaM PPI inh
Cc1cc(C(=O)N2CCN(C(=O)C3CC3c3cccs3)CC2)c(C)o1 (stereo not given) | . | .
O=C(c1ccccc1)N1CCC(CCNS(=O)(=O)c2ccc(F)cc2)CC1 | . | .
COc1ccc(OC)c(/C=c2\sc3nc(-c4ccc(Br)cc4)nn3c2=O)c1 | . | .
COc1ccc(S(=O)(=O)N2CCC(C(=O)Nc3cccc(C(C)=O)c3)CC2)cc1 | 99.0 | .
Cc1ccc(NC(=O)Nc2ccc(Cl)cc2)cc1 | . | .
CCOc1ccccc1NC(=O)N1CCC2(CC1)NC(=O)c1cc(C)ccc1N2C | . | .
NC(=O)C1CCN(CC(=O)NC2CCCC2)CC1 | . | .
COc1ccc(N=C2C(=O)Nc3ccc(Br)cc32)cc1 | . | .
O=C1C2CC=C(Cl)CC2C(=O)N1CNc1ccccc1 (stereo not given) | . | .
Fc1cccc(CN2CCc3nc(Nc4ccc5c(c4)OCO5)ncc3C2)c1 | . | .
COc1cc(CN2CCCC(O)C2)ccc1OCc1ccccc1 (stereo not given) | . | .
COC(=O)c1ccc(Oc2c(C)oc3c4c(ccc3c2=O)OCN(Cc2cccnc2)C4)cc1 | . | .
COc1ccccc1NC(=O)c1c(NCc2cccnc2)sc2c1CCCCC2 | . | 80.0
O=C(CN1C(=O)C2C3c4ccccc4C(c4ccccc43)C2C1=O)Nc1cccc(Cl)c1 (stereo not given) | . | 100.3
O=C(O)Cc1ccsc1 | / | .
CCOc1ccccc1CN1C(=O)CCC1(C)C(=O)NC1CCC(C)CC1 (stereo not given) | . | .
O=C1CCCC2=C1C(c1cc(Br)ccc1O)C1C(=O)c3ccccc3C1=N2 (stereo not given) | . | .
